Measurements from PubChem BioAssay AID777 (Sanford-Burnham Center for Chemical Genomics, 2007).
In all, about 96,000 compounds went through this assay and about 19,000 (20%) were called active.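 Rule for the calls: active = blocking of liver enzyme CYP2C9 beyond about 50% at 5 µM (limit read from the data); inactive = the rest.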 A selection follows.

Target: Cytochrome P450 2C9 (Homo sapiens) (UniProt P11712)
Experiment: blockers of cytochrome P450 2C9 activity – biochemical, luminescence, ADME assay, primary screen (AID 777)
Settings: CYP2C9 Supersomes, luciferin-H conversion, at 5 µM, stronger effect = higher value

Chain of Cytochrome P450 2C9 (Homo sapiens) (P11712 whole entry, looked up): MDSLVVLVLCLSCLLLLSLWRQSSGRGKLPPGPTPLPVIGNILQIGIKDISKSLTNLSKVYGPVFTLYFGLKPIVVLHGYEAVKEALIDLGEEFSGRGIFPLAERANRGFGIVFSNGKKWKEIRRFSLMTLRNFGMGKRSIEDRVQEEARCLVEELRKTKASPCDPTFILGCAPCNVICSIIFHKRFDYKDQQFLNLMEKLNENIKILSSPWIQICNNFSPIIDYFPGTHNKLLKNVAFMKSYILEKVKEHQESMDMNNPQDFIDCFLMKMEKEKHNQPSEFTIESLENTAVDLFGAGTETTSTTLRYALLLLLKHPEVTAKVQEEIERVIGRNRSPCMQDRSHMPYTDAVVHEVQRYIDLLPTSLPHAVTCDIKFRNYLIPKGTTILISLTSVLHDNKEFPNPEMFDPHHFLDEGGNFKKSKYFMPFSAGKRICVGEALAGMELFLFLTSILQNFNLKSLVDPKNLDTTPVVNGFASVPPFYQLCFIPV

inhibition, active:
O=C(Nc1ccccc1N1CCN(C(=O)c2ccccc2)CC1)c1ccc2c(c1)OCO2 83.3%
COc1ccccc1N1CCN(C(=O)c2cc3c(-c4ccc(Cl)cc4)nn(C)c3s2)CC1 97.6%
Cc1cc2c(=O)n(C)c(SCC(=O)c3cc4ccccc4o3)nc2s1 95.9%
Nc1ccc(SCCN2C(=O)c3ccccc3C2=O)cc1 71.9%
Cn1c(=O)c2cn(-c3cccc4ccccc34)cc2n(C)c1=O 71.3%
COc1cc(N=Cc2c(O)[nH]c3ccccc23)cc(OC)c1OC 66%
CCOC(=O)c1c(C2CC2)csc1NC(=O)CSCc1c(C)noc1C 65%
O=C(C(NS(=O)(=O)c1cccc2nsnc12)c1ccccc1)N1CCN(c2ccccc2)CC1 (stereo not drawn) 97.4%
CC(Oc1ccc(-c2ccccc2)c(F)c1)c1ccn(S(=O)(=O)c2cccc3ccccc23)n1 (stereo not drawn) 76.9%
COc1ccc(NC(=O)/C(Cl)=C(/Cl)S(=O)Cc2ccc(C)cc2)cn1 (stereo not drawn) 52.9%
CN1/C(=C\C=C2\N=C(c3ccc(F)cc3)OC2=O)C(C)(C)c2ccccc21 64.7%
COc1ccc(N(CC(=O)N/N=C/c2cccc3c2OCCO3)S(=O)(=O)c2ccc(NC(C)=O)cc2)cc1 76.1%
Cc1cc(=O)oc2cc(OCC3CC(c4ccccc4Cl)=NO3)ccc12 (stereo not drawn) 65.7%
CCOc1ccc(C(C)C)cc1S(=O)(=O)n1nc(C)cc1C 91.3%
CCOc1ccc(S(=O)(=O)n2ccnc2)c2ccccc12 93.2%
O=C(CSc1nc2ccccc2o1)N1c2ccccc2Sc2ccc(Cl)cc21 60.9%
Cc1ccc(/C=N/NC(=O)C(NC(=O)c2ccccc2)c2n[nH]c(=O)c3ccccc23)cc1 (stereo not drawn) 56.5%
Cc1ccc(S(=O)(=O)NCC(C)NS(C)(=O)=O)cc1 (stereo not drawn) 60.2%

inhibition, inactive:
CSc1nc2ccccc2cc1/C=C(\C#N)c1ccc(Cl)cc1Cl 7.6%
c1ccc(C2CCC(N3CCC(N4CCCCC4)CC3)CC2)cc1 (stereo not drawn) 11%
COC(=O)Cn1cc(C(=O)c2cccs2)c2ccccc21 25.3%
O=C1CSC(c2ccccc2)N1c1nc(-c2ccc(Cl)cc2Cl)cs1 (stereo not drawn) 21.8%
CCOC(=O)N1CCN(C(=O)CSc2nnc(-c3c[nH]c4ccccc34)n2CCOC)CC1 14.7%
CCOC(=O)c1c(NC(=O)c2ccc(N3CCOCC3)c([N+](=O)[O-])c2)sc(C)c1C 7.5%
CCOc1cc(N2CCOCC2)c(OCC)cc1NC(=O)COc1cccc2cccnc12 0%
COC(=O)CN1C(=O)C(O)=C(C(C)=O)C1c1ccc([N+](=O)[O-])cc1 (stereo not drawn) 3.5%
O=C(Cn1c(-c2ccc(Cl)cc2)noc1=O)N1CCN(c2ccccc2F)CC1 1.4%
Cc1ccccc1/[N+]([O-])=C/c1ccncc1 12.4%
O=C(NCc1ccco1)c1cnn2c(C(F)(F)F)cc(-c3ccco3)nc12 17.5%
O=C(Nc1c(-c2ccccc2)nc2c(Br)cc(Br)cn12)c1ccco1 15.6%
COc1ccccc1C1C2=C(COC2=O)Nc2cc3c(cc21)OCO3 (stereo not drawn) 28.2%
O=C(Nc1ccc(Cl)cn1)c1cnn2cccnc12 11.4%
CC(=O)N1CCN(CCN=CC2=C(O)CC(C)(C)CC2=O)CC1 4%
Cc1ccc(Cc2cnc(N)s2)o1 3%
CCOC(=O)C(=O)Nc1nc(-c2ccccc2)c(CC)s1 2.4%
C=CCn1c(SCC(=O)c2ccc(Br)cc2)nnc1C(C)NC(=O)Cc1ccc(OC)cc1 (stereo not drawn) 30.7%
O=C(COc1ccccc1)NCCc1nc2ccccc2[nH]1 28.6%
Oc1ccc(-c2csc(Nc3cccnc3)n2)cc1 37.6%
O=C(NN1C(=O)C2C3C=CC(C4CC34)C2C1=O)c1ccc(Cl)cc1 (stereo not drawn) 9.6%
Cc1nc2cc(NC(=O)NCc3ccccc3)ccc2o1 -5.6%
CC(C)C(c1nnnn1Cc1ccccc1)N1CCC(C(N)=O)CC1 (stereo not drawn) 10.7%
CC1(C)CC(=O)C=C(NCc2ccncc2)C1 7.3%
NC(=NC(=O)c1ccccc1)C1=C(O)CCC1=O 0%
CC(=O)Nc1ccn(Cc2c(F)cccc2Cl)n1 6.2%
Cc1nnc(SCC(=O)Nn2cnnc2)s1 29.8%
c1ccc(CCC2=NCCn3cccc32)cc1 4.5%
CC(C)c1ccc(OCC(O)Cn2cnc3ccccc32)cc1 (stereo not drawn) 8.1%
Cc1ccc(S(=O)(=O)NCC(=O)N2CCN(c3ccccn3)CC2)cc1 5.3%
Cc1cc(=O)oc2ccc(OCC(=O)O)cc12 11.6%
CCCCCCC(=O)N(O)C1CC(=O)N(c2ccccc2)C1=O (stereo not drawn) -18.5%
C=CC[n+]1c(-c2ccc(C)cc2)csc1NNC(=O)Nc1ccccc1 8.5%
CC1C(c2ccccc2)=[N+]([O-])C2(CCCC2)N1O (stereo not drawn) 37.7%
C=CCOC(=O)C1=C(C)OC(N)=C(C#N)C1c1ccc(F)cc1 (stereo not drawn) 44.5%
CCOc1ccc(-c2nnc(-c3ccco3)o2)cc1 31.6%
CCOC(=O)N1CCN(S(=O)(=O)c2cc3c(cc2C)NC(=O)CO3)CC1 -21.5%
O=C(CCN1C(=O)COc2ccccc21)NCCCN1CCN(c2ccc(F)cc2)CC1 3.9%
Cc1nc2nc(C)c(CCC(=O)N3CCN(c4ccccc4)CC3)c(C)n2n1 0.9%
N#CC(=C1CCCC1)c1nc(-c2ccc(Cl)cc2)cs1 -6.8%
Cc1ccc(-c2ccnc3nc(Sc4ncc(C(F)(F)F)cc4Cl)nn23)cc1 9.8%
CC(C)(C)NC(=O)Cn1cnc([N+](=O)[O-])n1 -14.1%
Cc1ccc(C2CC2C(=O)NN)cc1 (stereo not drawn) 15.8%
FC(F)(F)c1cc(C(F)(F)F)c2ccc(N3CCN(c4ccccc4)CC3)nc2n1 -7.6%
COc1ccc(C2=Nc3cc(C)ccc3OC2)cc1 19.1%
Cc1cc(C)nc(NC(=O)Nc2ccccc2C(F)(F)F)n1 -193%
O=S(=O)(c1ccc(Br)cc1)n1ccc2ccccc21 -2.4%
COc1ccc(CCN2CNc3c(c(=O)n(C)c(=O)n3C)C2)cc1OC -29.7%
Cc1ccc(OCC(O)CN2CCN(CC(O)COc3ccc(C)cc3Cl)CC2)c(Cl)c1 (stereo not drawn) -10.1%
CCOCCCNS(=O)(=O)Cc1ccccc1 -1.6%
Cc1ccc2[nH]c(=O)c(CN(CCCN(C)C)C(=O)Nc3cccc(Cl)c3)cc2c1 1.4%
COc1ccccc1OCCC(=O)OCC(=O)NC(=O)NC(C)(C)C 2.5%
O=[N+]([O-])c1ccc(NCCCN2CCOCC2)c(Cl)c1 6.4%
CCOc1ccccc1NC(=O)C1CCC(CNc2c(N3CCOCC3)c(=O)c2=O)CC1 (stereo not drawn) -30.1%
Cc1ccc(C(C(=O)NCc2ccco2)N(CC2CCCO2)C(=O)Cn2nnc3ccccc32)cc1 (stereo not drawn) 14.4%
COc1ccc2oc(=O)c(C(=O)N3CCN(c4ccccc4F)CC3)cc2c1 28.7%
O=C(NCCN1CCOCC1)c1c(F)c(F)c(F)c(F)c1F -21.8%
Cc1ccc(CNC(=O)C2CCCN(S(C)(=O)=O)C2)cc1 (stereo not drawn) -3.4%
CCCCOc1ccc(C(C)(O)CCN2CCOCC2)cc1 (stereo not drawn) -4.9%
NC(=O)C1CCN(C2OC(=O)c3ccccc32)CC1 (stereo not drawn) -3.4%
Cc1cc(C)cc(OCC(=O)Nc2nc3ccc([N+](=O)[O-])cc3s2)c1 48.4%
COc1ccccc1-n1nnnc1S(=O)(=O)Cc1ccc(Cl)cc1 45.6%
Cc1cccc2cc(CN(Cc3cccs3)C(c3nnnn3C3CCCC3)C(C)C)c(=O)[nH]c12 (stereo not drawn) -38.3%
COc1ccc(-n2c(SCC(=O)Nc3ccc4c(c3)OCO4)nnc2C(C)N2CCCCC2)cc1 (stereo not drawn) 20.2%
O=C(NCC1CCCO1)c1ccc2ccccc2n1 (stereo not drawn) -36.5%
COc1ccc(OC)c(N=Cc2c(O)[nH]c3ccccc23)c1 15.1%
CC(=O)c1c(N2CCOCC2)nc(=S)n(-c2cc(C)ccc2C)c1C -8.6%
CCCCC(=O)Nc1ccc(C(=O)NCCCn2ccnc2)cc1 33.7%
Cc1c(C(=O)NCc2ccccc2)cnn1-c1ccccc1 -4%
CCN(CC)S(=O)(=O)c1ccc2c3c(cccc13)C(=O)S2 -46.8%
O=C(O)CCC(=O)NCc1ccc2[nH]c3c(c2c1)CCCC3 -5.1%
O=C(CSc1nnc(-c2ccccc2)o1)N1CCOCC1 -9.8%
O=C(O)CN(Cc1ccco1)S(=O)(=O)c1ccccc1 -2.7%
COC(=O)c1cc(Cl)c(NC(=O)c2ccco2)cc1OC -135%
CCCCOc1ccc(C(=O)NCc2ccco2)cc1 15.5%
COc1ccc(N2CCN(C(=O)CSc3nc4cc(OC)c(OC)cc4cc3C#N)CC2)cc1 26.1%
O=C(CCS(=O)(=O)c1cccc2nsnc12)N1CCN(c2ccccc2F)CC1 -136%
CCOC(=O)CSc1nnc(CNC(=O)c2ccco2)n1-c1ccc(F)cc1 -0.1%
Cn1cc(S(=O)(=O)N2CCC(Cc3ccccc3)CC2)c(=O)n(C)c1=O 23.7%
Cc1cc(C)c(C)c(S(=O)(=O)Nc2ccc(O)cc2)c1C -16.6%
